Experimental data reported in article PMC5540273 (PLoS ONE, 2017).

Assays:
Conditions in all cases: concentration: 1 μM, replicates: in singlicate; n = 1
SIK2 = test system: SIK2
SIK = test system: SIK
SLK = test system: SLK
SNARK = test system: T1, SNARK
T1 construct: gene NUAK2

SNRK = test system: SNRK
SRC = test system: SRC
SRMS = test system: SRMS
SRPK1 = test system: SRPK1
SRPK2 = test system: SRPK2
SRPK3 = test system: SRPK3
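Also: KINOMEscan kinase panel screen.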

SMILES	%Inh (SIK2) [%]	%Inh (SIK) [%]	%Inh (SLK) [%]	%Inh (SNARK) [%]	%Inh (SNRK) [%]	%Inh (SRC) [%]	%Inh (SRMS) [%]	%Inh (SRPK1) [%]	%Inh (SRPK2) [%]	%Inh (SRPK3) [%]
CC(=O)Nc1nc2cnc(Nc3cc(NC(=O)c4cccc(CCC#N)c4)ccc3C)nc2s1	0	16	14	9	33	18	0	17	22	0
O=C(Nc1n[nH]c2nc(-c3nccs3)c(Br)cc12)C1CC1 [SB-742251]	0	6	0	0	0	0	0	19	21	0
Fc1cccc(COc2nnc(-c3ccc4c(c3)CCO4)o2)c1	0	0	0	0	0	0	5	0	0	7
COc1ccc(CNC(=O)NC2CCN(c3ccnc(Nc4cc(OC)c(OC)c(OC)c4)n3)C2)cc1 (stereo not drawn) [GSK1379748]	0	0	0	25	0	14	0	11	31	0
O=C1NC(=O)C(N2CCc3ccccc32)=C1c1ccccc1Cl [SB-373598]	6	0	29	11	1	18	98.3	0	0	33
Cl.Oc1ccc(-c2nc(-c3ccccc3)[nH]c2-c2ccncc2)cc1 [SB-428218]	0	0	28	0	5	33	7	0	0	3
CS(=O)(=O)c1ccc(-c2c(-c3ncn[nH]3)sc(N3CCOCC3)c2C#N)cc1	0	39	3	0	7	0	0	0	0	0
Cc1ccc(NC(=O)Nc2cc(C(C)(C)C)nn2-c2ccccc2)cc1 [GSK1014915]	4	0	44	0	0	2	0	21	0	2
Cc1cccc(-c2nc(Nc3ccncc3)c3ccccc3n2)n1 [GW855857]	0	4	18	0	0	20	0	0	54	15
COc1cc2nccc(Nc3ccc(NC(=O)c4ccc(C)cc4)c(O)c3)c2cc1OC.Cl [GW440132]	0	16	44	0	0	20	71	18	0	0
COc1cccc(NC(=O)NC2CCN(c3ccnc(Nc4ccc(F)cc4)n3)C2)c1 (stereo not drawn) [GSK1379721]	0	0	0	0	0	0	0	0	5	0
Fc1cc(Cl)ccc1Nc1ccnc2cc(-c3ccc(CN4CCCCC4)o3)ccc12 [GW560116]	22	9	0	0	0	90.8	0	0	35	0
COc1cccc(-c2cc(-c3c[nH]nc3-c3ccccn3)ccn2)c1 [GW680338]	0	0	0	11	0	0	2	96.8	8	0
Cn1ccc2ncnc(Oc3ccc(Nc4nc5ccccc5[nH]4)cc3)c21	10	0	14	0	0	3	0	0	7	0
CCCc1ccc(S(=O)(=O)NC2CCN(c3ccnc(Nc4ccc(F)cc4)n3)C2)cc1 (stereo not drawn) [GSK1379715]	0	0	0	0	0	48	0	0	17	6
Fc1cc(Cl)ccc1Nc1ccnc2cc(I)ccc12 [GW551191]	49	29	0	0	0	0	0	7	0	8
CN1C(=O)C(Nc2ccc(Cl)c(C(=O)O)c2)=C(c2ccc(Cl)cc2)C1=O [SB-404290]	0	0	13	8	0	0	19	20	12	15
Nc1ncnc2[nH]c(-c3ccccc3)nc12 [AH5015]	5	0	14	3	100	29	2	12	0	0
